Our source for the inhibition values is PubChem BioAssay AID1554 (Broad Institute, 2009).

In all, about 300,000 compounds went through this assay and about 520 (0.17%) were called active. No stated cut-off is given here; in the data, active means inhibition above about 50%; inconclusive means no clear call, values can overlap the other calls; inactive means below that. The entries come from a sample that favours actives as a whole.

The nature of this experiment: PubChem AID 1554. To be noted: BJeLR (HRASV12) viability, CellTiter-Glo ATP luminescence, 48 h; stronger effect = higher value; concentration not given here. For orientation: Cellular ATP, detected with luciferase, serves as a proxy for viable cell number.
`COC(=O)c1c(C(=O)OC)c(-c2cccc(C)c2)n2c1CS(=O)C2` (stereo not drawn): the inhibition is 0.411% (inactive).

Consider `NS(=O)(=O)c1ccc(CNC(=O)c2cnccn2)cc1`, for which the inhibition was 4.27% (inactive).

Take `Cc1cccc(-n2ncc(C#N)c2-n2cccc2)c1`: the inhibition is -4.28% (inactive).

As for `Cc1cc(C)c(NC(=O)CN2CCCCCC2)c(C)c1`, the inhibition is -2.78% (inactive).

As for `COc1ccc(CNC(=O)CCC(=O)Nc2nnc(C(C)C)s2)cc1`, the inhibition was 2.41% (inactive).

Turning to `CC1=C/C(=N\OS(=O)(=O)c2ccccc2)C=CC1=O`, the inhibition was 91.4% (active).

On to `CCOC(=O)c1c(C)[nH]c2c1-c1ccccc1C(=O)C2=O`, for which the inhibition was 74.1% (active).

Consider `COc1cc(-c2c(-c3ccc4c(c3)OCO4)noc2C)ccc1F`, for which the inhibition was -5.31% (inactive).

Take `O=C(Oc1ccc(Br)cc1)c1cccnc1`: the inhibition was -11.9% (inactive).

In the case of `CC(C)Cn1c(=O)c2ccccc2n2c(CCC(=O)NCc3ccccn3)nnc12`, the inhibition is -6.38% (inactive).

For `CCOc1ccc(C(C)=O)cc1CSc1nnc(-c2ccncc2)n1CCOC`, the inhibition is -17.6% (inactive).

Consider `Cc1ccc2[nH]c(=O)c(CN3CCCCC3)c(-c3ccccc3)c2c1`, for which the inhibition was 4.95% (inactive).

Turning to `O=C(c1cccc(F)c1)N1CCC(O)(c2cccnc2)CC1`, the inhibition is 1.27% (inactive).

As for `COc1ccc(S(=O)(=O)N2CCOCC2)cc1NC(=O)COc1ccccc1`, the inhibition was -1.51% (inactive).

Regarding `CC(=O)c1ccc(N2Cc3ccccc3C2)cc1`, the inhibition is -5.06% (inactive).

On to `COc1ccc(S(=O)(=O)N2CCCCCC2)cc1C(=O)N(C)Cc1cccc(OC)c1OC`, for which the inhibition was -3.35% (inactive).

For `CN(C)CCN(Cc1ccccc1)S(=O)(=O)c1csc(C(N)=O)c1`, the inhibition is 7.25% (inactive).

For the compound `O=C(NCc1ccco1)c1ccc(NS(=O)(=O)c2cccc([N+](=O)[O-])c2)cc1`, the inhibition is 5.53% (inactive).

`CC(C)CN(C(=O)c1cccc(S(=O)(=O)N2CCCCC2)c1)C1CCS(=O)(=O)C1` (stereo not drawn): the inhibition is 2.4% (inactive).

For `CNS(=O)(=O)c1cccc(C(=O)NC2CCCc3ccccc32)c1` (stereo not drawn), the inhibition was -3.04% (inactive).

As for `Cc1cc(F)ccc1NC(=O)C(C)n1c2ccccc2c2nc(=O)cc(C)n21` (stereo not drawn), the inhibition was -6.86% (inactive).

For the compound `COc1ccccc1N1CCN(C(=O)c2cc(=O)c3cc(C)ccc3o2)CC1`, the inhibition was 8.05% (inactive).

As to `COc1ccc(COC(=O)NC(C(=O)O)c2ccccc2)cc1` (stereo not drawn), the inhibition was -0.701% (inactive).

Take `CCCc1cc(=O)[nH]c(SCC(=O)c2c(N)n(CC(C)C)c(=O)n(C)c2=O)n1`: the inhibition was 63.2% (active).

Take `CCOC(=O)c1c(C)nc(-c2ccccc2)nc1NC(=O)C(C)C`: the inhibition was -1.6% (inactive).

In the case of `O=C(CCC(=O)NNc1nc2ccccc2c2nc(-c3ccccc3)nn12)NCCCN1CCCC1=O`, the inhibition is 0.872% (inactive).

On to `CCCCOc1ccc(C(=O)NN2CCN(C)CC2)cc1`, for which the inhibition was 1.04% (inactive).

For the compound `CC(NC(=O)CCCC1CCCCC1)c1ccc(S(N)(=O)=O)cc1` (stereo not drawn), the inhibition is 10.8% (inactive).

As to `O=C(/C=C/c1ccco1)Nc1ccc(Oc2ccccc2)cc1`, the inhibition is 66.3% (active).

Consider `COc1ccc(NC(=O)C(C)N2c3cccc4cccc(c34)S2(=O)=O)c(OC)c1` (stereo not drawn), for which the inhibition is -7.67% (inactive).

As to `CCOC(=O)c1sc(NC(=O)CSc2nc(O)c(Cc3ccccc3)c(=O)[nH]2)nc1C`, the inhibition was 5.77% (inactive).

Consider `Cc1ccc(-c2cc(C(F)(F)F)n3ncc(C(=O)N4CCCCC4c4cccnc4)c3n2)cc1` (stereo not drawn), for which the inhibition was -3.16% (inactive).

In the case of `COc1ccc(CN(C)C(=O)CC(c2ccccc2)c2ccccc2)cc1`, the inhibition was 3.85% (inactive).

For `CC(OC(=O)CN1C(=O)C2CCCCC2C1=O)C(=O)Nc1ncc(Cl)cc1Cl` (stereo not drawn), the inhibition was 6.26% (inactive).

Regarding `Cc1ccc(/C=C/C(=O)Nc2ccc([N+](=O)[O-])c(NC(=O)/C=C/c3ccc(C)o3)c2)o1`, the inhibition is -29.1% (inactive).

Turning to `CCOC(=O)c1c(N)sc2c1CCCC2=O`, the inhibition is 7.59% (inactive).

Turning to `CCCCCN1CC(O)=C(c2ccccc2)C1=N`, the inhibition was -8.91% (inactive).

With `Cc1ccc(NC(=O)c2cnc(SCC(=O)NCC3CCCO3)n(C)c2=O)cc1` (stereo not drawn), the inhibition was 1.95% (inactive).

For `Cc1c(C(=O)N(Cc2ccccc2)Cc2cccnc2)cnn1-c1ccc(F)cc1`, the inhibition was -6% (inactive).

For the compound `Brc1ccc2ncnc(NCc3cccnc3)c2c1`, the inhibition was 4.75% (inactive).

For the compound `O=C(c1ccc(OC2CCN(Cc3ccccn3)CC2)cc1)N1CCCCCC1`, the inhibition is -3.12% (inactive).

In the case of `CCCOc1ccc(C(=O)C(CCC(CNCC)C(=O)c2ccc(OCCC)cc2)CNCC)cc1` (stereo not drawn), the inhibition was 137% (active).

As to `CC12CCC(C(=O)N(CCC#N)CCC#N)(CC1=O)C2(C)C` (stereo not drawn), the inhibition is -15.4% (inactive).

As to `CSCCC(NC(=O)COc1ccccc1)C(=O)OCCOc1ccc(Br)cc1` (stereo not drawn), the inhibition was 5.25% (inactive).

As for `COC(=O)c1ccc(OCC(O)CN(CCO)CC(O)Cn2ccc3ccccc32)cc1` (stereo not drawn), the inhibition was 1.45% (inactive).

Consider `O=C(NNC(=O)c1ccccc1[N+](=O)[O-])Nc1ccccc1C(F)(F)F`, for which the inhibition is 1.35% (inactive).

Turning to `N#C/C(=C(\O)C(F)(F)F)c1nnc2n1CCCCC2`, the inhibition was -1.07% (inactive).

As for `O=C(NCCOc1cccnc1)c1ccc(OC2CCN(Cc3ccccn3)CC2)cc1`, the inhibition was 113% (active).

For `Cc1nnc(SCC(=O)N2c3ccccc3C(C)(c3ccc(Cl)cc3)CC2(C)C)s1` (stereo not drawn), the inhibition is 13.1% (inactive).

For `COc1ccccc1N(C(=O)Cn1nnc2ccccc21)C(C(=O)NCc1ccco1)c1ccc(C)o1` (stereo not drawn), the inhibition is -3.41% (inactive).

On to `CCCn1c(=N)n(CC(=O)c2ccc(Cl)c(Cl)c2)c2ccccc21`, for which the inhibition is 3.45% (inactive).

As for `CC(C)(C)c1cc(NC(=O)NN2CCOCC2)nn1-c1c(Cl)cc(Cl)cc1Cl`, the inhibition was -1.25% (inactive).

For `Cc1ccccc1NC(=O)c1nn(-c2ccc(F)c(F)c2)ccc1=O`, the inhibition is -12.5% (inactive).

As to `CC12C(=O)N(n3cnnc3)C(=O)C1C1C=CC2C1` (stereo not drawn), the inhibition was 6.14% (inactive).

`CCOC(=O)C1=C(c2ccc(OC)cc2)C(=O)c2ccccc2C1=O`: the inhibition is 110% (active).

On to `C=CCNc1nc(N)c([N+](=O)[O-])c(NC2CCCCC2)n1`, for which the inhibition was -1.25% (inactive).

Regarding `C=CCc1c(C)nc2cc(-c3ccccc3)[nH]n2c1=O`, the inhibition is 2.64% (inactive).

As to `CCCCCCCCn1c2c(c(=N)c3c1CCC3)CCCC2`, the inhibition was 24.6% (inactive).

The inhibition is the change of the read-out against control, counted positive when it falls.
